# An excerpt weighted towards active compounds, which were near 4% of everything screened.
# DUSP3 inh – DUSP3 (human) phosphatase inhibition; recombinant VHR phosphatase, pNPP absorbance; inhibition, % at 13.3 µM; P51452; hit rate 0.52% among 290,000; in the data active = inhibition above about 50%
# BoNT F protease – blocks Botulinum neurotoxin F light chain protease. AID 588497. Multiplex microsphere protease cleavage assay, flow cytometry. inhibition, % at 10 µM. hit rate 0.22% among 360,000; in the data active = inhibition above about 35%, passing the limit was not always enough; inconclusive = no clear call, values can overlap the other calls; note: plate controls were buffer without enzyme for full effect and enzyme alone for no effect
# BoNT A protease – inhibitors of Botulinum neurotoxin A light chain protease; inhibition, % at 10 µM; multiplex microsphere protease substrate cleavage, flow cytometry; hit rate 0.17% among 360,000; note: plate controls were buffer without enzyme for full effect and enzyme alone for no effect
# MazEF act – increases E. coli MazEF RNase cleavage of RNA; AID 504720; activation, % at 20 µM; hit rate 0.32% among 350,000; FAM/BHQ RNA-DNA oligo cleavage fluorescence, 5 h; P0AE70; in the data active = activation above about 50%
# Anthrax LF prot – blocks Bacillus anthracis lethal factor protease | hit rate 0.12% among 360,000 | multiplex microsphere protease cleavage assay, LF | P15917 | inhibition, % at 10 µM; note: plate controls were buffer without enzyme for full effect and enzyme alone for no effect
# Target sequence (P15917 whole entry, looked up): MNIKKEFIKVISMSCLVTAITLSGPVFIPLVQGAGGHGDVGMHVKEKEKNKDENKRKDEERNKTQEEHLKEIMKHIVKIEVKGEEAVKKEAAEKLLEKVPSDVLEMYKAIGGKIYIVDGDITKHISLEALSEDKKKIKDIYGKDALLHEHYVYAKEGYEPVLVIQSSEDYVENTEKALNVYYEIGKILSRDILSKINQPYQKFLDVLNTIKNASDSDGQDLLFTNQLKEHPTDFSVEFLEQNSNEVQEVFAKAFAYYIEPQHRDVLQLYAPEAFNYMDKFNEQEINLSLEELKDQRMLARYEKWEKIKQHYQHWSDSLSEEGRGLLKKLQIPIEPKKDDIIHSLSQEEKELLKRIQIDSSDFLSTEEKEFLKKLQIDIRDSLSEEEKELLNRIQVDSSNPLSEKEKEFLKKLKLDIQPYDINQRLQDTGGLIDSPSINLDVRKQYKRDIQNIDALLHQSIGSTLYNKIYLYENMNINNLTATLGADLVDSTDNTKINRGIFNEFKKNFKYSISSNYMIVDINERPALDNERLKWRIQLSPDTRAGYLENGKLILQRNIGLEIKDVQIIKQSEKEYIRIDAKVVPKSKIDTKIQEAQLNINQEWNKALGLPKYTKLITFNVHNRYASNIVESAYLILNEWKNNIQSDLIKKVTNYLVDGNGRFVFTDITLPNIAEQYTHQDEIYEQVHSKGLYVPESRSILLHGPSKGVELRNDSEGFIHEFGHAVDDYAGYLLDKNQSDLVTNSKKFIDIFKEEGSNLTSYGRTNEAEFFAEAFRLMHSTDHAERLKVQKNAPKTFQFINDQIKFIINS
# Bead autofluor – flagged as autofluorescent in microsphere protease counterscreen; AID 624483; hit rate 3.1% among 360,000; fluorescence intensity (test concentration not listed); compound autofluorescence counterscreen, microsphere flow cytometry; stronger effect = higher value; in the data active = fluorescence intensity above about 16000; inconclusive = no clear call, values can overlap the other calls
# * = called active by the depositor; ? = inconclusive; nt = not tested or not shown. Cut-off read from the data, not from the text of the source, unless noted: active = inhibition above about 30%; inconclusive = no clear call, values can overlap the other calls; inactive = below that.
SMILES,DUSP3 inh,BoNT F protease,BoNT A protease,MazEF act,Anthrax LF prot,Bead autofluor
CC(=O)Nc1cccc(C(=O)/C=C/c2ccco2)c1,2.7,-1.1,?,8.1,-5.8,22380*
O=C(Cc1coc2ccc3ccccc3c12)Nc1nnc(C2CC2)s1,17.2,7.0,1.5,3.7,1.1,3228
Cc1ccc(S(=O)(=O)N2CCCCC2C(=O)NCc2ccco2)cc1 (centres undefined),24.4,-4.2,1.0,-26.2,-4.8,4340
CCCNS(=O)(=O)c1ccc2c(c1)n(C)c(=O)n2C,-0.9,4.3,0.8,0.6,-2.8,4741
CC(Oc1ccc(Cl)cc1Cl)c1ccnc(N)n1 (centres undefined),6.9,-3.3,0.0,6.1,-7.1,4565
NS(=O)(=O)c1ccc(CCNc2nc3c(-c4cccc(F)c4)nnn3c3ccccc23)cc1,8.8,-4.1,1.7,109.1*,-0.5,7970
CCOC(=O)Cc1cc(=O)[nH]c(/N=C(\N)Nc2ccc(C)cc2C)n1,19.4,-0.6,-0.3,7.1,1.0,23280*
O=C(Nc1nc(-c2ccc3c(c2)OCCO3)cs1)c1ccco1,1.2,-4.6,-0.3,nt,-0.3,6117
CN1CCN(C2=C(Cl)C(=O)c3ccccc3C2=O)CC1,nt,-43.3,-0.2,-40.2,-30.2,3199
C[C@H]1CC[C@]2(O[C@@H](CCO)C[C@H](O)[C@H]2O)O1,nt,-3.1,-0.5,6.3,-8.2,4087
O=C(Nc1cc(C(=O)N2CCCC2)ccc1N1CCCC1)C1CC1,-0.1,-2.9,?,1.9,-1.4,22662*
NC(=O)C1CCN(C(=O)C(=O)c2cn(CC(=O)N3CCCC3)c3ccccc23)CC1,11.2,6.4,1.8,-1.3,-1.8,5646
COc1cc(Cl)c(C)cc1NC(=O)CSc1ccccc1,11.0,-9.5,-0.7,-6.1,-3.2,1968
O=C(Cn1nnc(-c2ccc(CN3CCOCC3)cc2)n1)Nc1nc(-c2ccccc2)cs1,6.4,-0.8,0.3,-1.2,-10.0,21308*
N#C/C(=C\c1cn(-c2ccccc2)nc1-c1cc2ccccc2o1)c1nc2ccccc2[nH]1,16.8,-7.3,0.8,741.4*,-3.2,2246
CC(C)(Oc1cccc2ccccc12)C(=O)O,-10.5,-6.5,-2.5,6.0,-2.8,17702*
O=C(Cc1ccc(NC2=NC3CS(=O)(=O)CC3S2)cc1)NCc1ccccc1Cl (centres undefined),13.4,-7.8,0.3,9.9,-12.2,5527
O=S(=O)(NC1CCCCCCC1)OCC(Cl)(Cl)Cl,5.0,-6.2,0.1,8.6,5.2,4088
CCN1C(=O)C(CC(=O)N2CCN(C(c3ccccc3)c3ccccc3)CC2)N(CC)C1=O (centres undefined),9.4,0.3,-1.3,0.6,-2.3,16806*
COc1ccc(-c2cnc3ncnn3c2N)cc1,16.6,-3.7,0.2,1.4,-0.5,2477
O=C(Cn1nc2ccccc2n1)N/N=C/c1cc([N+](=O)[O-])ccc1O,1.7,-4.3,-2.0,-12.3,-1.5,4755
N#Cc1nc(Cc2cccc3ccccc23)oc1NCCN1CCCCC1,15.1,4.3,0.7,-2.0,-1.5,10642
CN1CCN(C(=O)CCNC(=O)Cn2ccc3ccccc3c2=O)CC1,30.5,3.8,1.6,-15.3,-11.6,6370
Cc1ccc(C(CC(=O)N2CCNCC2)c2ccccc2)c(O)c1C (centres undefined),-10.1,-15.1,0.4,5.8,0.3,2861
O=C(CSc1nnc2scc(-c3ccccc3)n12)NCC1CCCO1 (centres undefined),-1.0,-3.5,-1.5,5.2,0.7,21160*
SMILES,DUSP3 inh,BoNT F protease,BoNT A protease,MazEF act,Anthrax LF prot,Bead autofluor
COc1cccc(CN2CCN(Cc3cc4ccccc4o3)CC2CCO)c1 (centres undefined),19.3,-5.6,-1.5,-15.5,7.4,4366
O=c1[nH]cnc2scc(-c3ccc(-c4ccccc4)cc3)c12,33.3,5.5,0.2,83.1*,4.9,10156
CCOC(=O)c1ccccc1NC(=O)CCNC(=O)Cn1cnc2ccccc2c1=O,5.0,-19.2,0.1,2.3,-0.5,3405
Cc1ccc2nc(SCC(=O)c3cc(C)n(C)c3C)[nH]c2c1,-19.0,2.3,-0.5,3.8,-4.5,2270
O=C(C1=C[C@H](C2CC2)C[C@H](OCCCCO)O1)N1CCN(Cc2ccc3c(c2)OCO3)CC1,21.1,-11.0,0.0,2.0,-2.2,3054
Cc1ccccc1-c1cc(C(=O)Nc2sc(C(=O)OC(C)C)c(C)c2C#N)c2ccccc2n1,-23.9,0.8,1.7,-10.5,-3.6,16235*
Cc1ccc(S(=O)(=O)c2c(N)n(/N=C/c3ccco3)c3nc4ccccc4nc23)cc1,25.2,-4.2,-0.2,5.4,-3.9,20865*
CCc1ccccc1NC(=O)c1ccc(OCc2c(C)noc2C)cc1,nt,2.9,0.1,15.5,1.8,3776
C=CCn1c(SCC(=O)NCc2ccc3c(c2)OCO3)nc2scc(-c3ccc(F)cc3)c2c1=O,28.5,11.5,1.1,6.5,7.0,6920
COc1ccccc1C(=O)NNC(=O)c1cccc(Cl)c1,26.1,1.1,-0.2,-6.9,-1.2,2423
COc1cccc(-c2cnc3c(NC=O)cc(-c4ccc(S(C)(=O)=O)cc4)cn23)c1,nt,-1.6,0.0,nt,-1.9,3581
CCN(CC)c1ccc(/C=C2/C(=O)c3ccc(C(=O)O)cc3C2=O)cc1,-14.2,-4.2,2.1,74.4*,1.9,4961
CNc1cc(-c2ccc(OC)c(OC)c2)ncn1,nt,0.5,0.0,nt,-3.7,2950
Cc1ccc(OCCn2cc(/C=C/C(=O)O)c3ccccc32)cc1,-10.0,-5.5,0.0,-3.3,0.8,3734
O=C(N/N=C/c1ccc(N2CCOCC2)o1)c1cccc(C(F)(F)F)c1,13.2,-2.9,-1.0,8.8,-2.6,24154*
CC(=O)Oc1ccc(N2C(=O)C3C4C=CC(CO)(O4)C3C2=O)cc1 (centres undefined),30.5,-8.0,-0.3,4.4,-0.2,2541
CC(=O)Nc1ccc(S(=O)(=O)NCc2cc(=O)n(C)c(=O)n2C)cc1,5.3,-2.6,-1.8,6.4,0.3,6203
Clc1cccc(/C=N/Nc2ncnc3ccccc23)c1,10.5,-8.2,-0.1,3.5,-8.0,5847
COc1ccc(OCc2nn3c(Cn4cnc5ccccc54)nnc3s2)cc1,0.2,-2.3,-1.8,-12.5,-4.9,16600*
COC(=O)c1cccnc1N1CCN(c2ccccc2F)CC1,-1.8,-0.5,?,9.9,-3.7,23700*
Cc1ccc(NC(=S)N2CCN(C(=O)C3CCCO3)CC2)c(C)c1 (centres undefined),26.9,0.9,?,3.9,0.2,22658*
C=CCn1c(SCCOc2ccc(OC)cc2)nnc1C(CO)NC(=O)c1ccc(OC)cc1 (centres undefined),26.4,24.2,17.3,7.8,-12.2,16235*
Cc1ccc(C)c(N2CCN(C(=O)c3cc4sccc4n3C)CC2)c1,10.6,-11.3,?,0.2,-1.1,22451*
CCCCn1c(CN2CCN(c3cccc(Cl)c3)CC2)nc2c1c(=O)n(C)c(=O)n2C,-13.3,7.4,6.1,0.4,-11.7,19625*
O=C(O)CC/C(=C\c1ccc2c(c1)OCO2)c1nc2ccccc2s1,7.4,2.7,0.0,59.9*,-1.5,4178
Cc1cc(C)n2c(Nc3ccc4c(c3)OCCO4)c(-c3cc4ccccc4o3)nc2n1,nt,-0.1,0.0,nt,8.2,4370
